A word on the inhibition: it is the change of the read-out against control, counted positive when it falls. In general, viability refers to a read-out of living cells in per cent, often relative to untreated cells. Usually remaining activity stands for the signal under treatment as a percentage of the control signal.

The values below come from PubChem BioAssay.

A short description of test [1]: blockers of polyQ-driven CASP3 activation – cell-based (AID 1583). As to conditions: polyglutamine-induced caspase-3 activation, cell assay; stronger effect = higher value;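 tested at 10 µM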.
Test [2] in a line: yeast 75Q aggregation reduction – 75Q-TubU reporter (AID 1593). The conditions noted are these: Yeast 75Q polyglutamine aggregation reporter.
Test [3] is described as follows: restoration of touch response, mutant HTT neurons – whole organism, C. elegans mechanosensory neurons, N-terminal huntingtin (AID 1599). As to conditions: C. elegans polyQ-huntingtin mechanosensory neurons, stronger effect = higher value.
Test [4] can be described thus: blockers of cytochrome c efflux from mitochondria – biochemical, purified mitochondria (AID 1603).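 Note: mouse liver mitochondria challenged with calcium chloride; signal normalized to the plate average as 100%.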 As to conditions: stronger effect = lower value.
Test [5] in a line: polyglutamine aggregate formation blockers (AID 1604). The conditions noted are these: polyglutamine-induced protein aggregation inhibition assay; stronger effect = higher value; tested at 2.5 µM.
Test [6] is described as follows: glutamate transport activators, MN-1 cells, MN-1 cell line (AID 1612).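 Note: tested at 1 µM final; 0% = mean of DMSO vehicle wells on each plate; positive means more glutamate uptake than control and negative means less.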 As to conditions: MN-1 motor neuron cells, stronger effect = higher value.
Test [7] in a line: GFP-Q80 aggregate reduction, neuronal-like cells, cell-based, NGF-treated PC12, GFPQ80 (AID 1614).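 Note: lower means fewer inclusions and 0 means no inclusions at all.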 The conditions noted are these: PC12 NGF-treated GFP-polyQ80 inclusion reduction.
Test [8] can be described thus: 75Q-TubH aggregate inhibition, S. cerevisiae, yeast (AID 1616). The conditions noted are these: S. cerevisiae 75Q-TubH polyglutamine aggregation suppression; stronger effect = higher value.
A short description of test [9]: P. berghei load reduction in hepatocytes – cell-based, HepG2, luciferase luminescence, HepG2 viability, primary screen (AID 624349; in the data active = parasite load remaining mostly below about 12%, no sharp cut-off; inactive = mostly above about 10%;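 note: 100% = mean of DMSO negative control wells on the same plate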). The conditions noted are these: P. berghei liver stage in HepG2, luciferase luminescence, concentration not given here; parasite load remaining: stronger effect = lower value; viability: measured here: HepG2 viability without parasites.
In test [10] the target is 6-phosphogluconate dehydrogenase, decarboxylating (Homo sapiens) (UniProt P52209). Description: inhibition of human phosphogluconate dehydrogenase – biochemical, recombinant enzyme, NADPH absorbance, primary screen (AID 1159550). As to conditions: recombinant 6PGD, NADPH absorbance 341 nm; at 10 µM; stronger effect = higher value.
Test [11] has as its system Aerobactin synthetase IucA (Klebsiella pneumoniae hvKP1). Description: IucA enzyme inhibition, primary screen, biochemical, Spectrum library (AID 1346200; call rule not given here;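 note: 100% = wells without compound and 0% = wells lacking enzyme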). As to conditions: malachite green pyrophosphate, A620, at 8 µM, stronger effect = lower value.
Test [12] is described as follows: viability loss with induced miR-34 in A549 – imaging, A549 dox-inducible miR-34, nuclei and caspase counts, primary screen (AID 1347080;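 active = compounds whose cell count with miR-34 switched on is under 0.7 times the count with it off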). As to conditions: A549 miR-34 inducible, Hoechst nuclei count, 48 h.
The nature of test [13]: galactose survival enhancers in mitochondrial complex I cybrids – cell-based, galactose medium, ATP luminescence, primary screen (AID 1645843;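 active = z-score of at least 1.8 in each of two replicates, scored against plate mean and spread of sample wells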;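 note: positive z means more ATP and so rescue of galactose-driven cybrid death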). The conditions noted are these: complex I mutant cybrid cells, 72 h, stronger effect = higher value.
A short description of test [14]: EMT-state selective cytotoxicity in co-culture – imaging, PC-3E GFP, TEM4-18 mCherry, primary screen (AID 1345086;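 active = compounds killing one labelled cell type while sparing the other, by normalised counts and ratio limits, not self-fluorescent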;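 for all read-outs here: cells exposed to compound for 72 h before imaging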;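 for red/green cell ratio (normalised): normalised mesenchymal count divided by normalised epithelial count so high means epithelial killing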). The conditions noted are these: PC-3E GFP / TEM4-18 mCherry co-culture, imaging cell counts, at 1 µM; for red/green cell ratio (normalised): actives lie on both sides.
Test [15] has as its target Mitogen-activated protein kinase 7 (Homo sapiens) (UniProt Q13164). Nature of the test: Gal4-ERK5 driven luciferase induction – cell-based, HTS, primary screen (AID 1508626;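 active = luciferase signal above three times the same-plate solvent-only control wells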;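 note: luciferase driven by Gal4-ERK5 fusion binding five Gal4 sites before minimal TATA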). As to conditions: HeLa Gal4-ERK5 transactivation, 18 h, at 5 µM, stronger effect = higher value.
Test [16] addresses ATP-dependent translocase ABCB1 (Homo sapiens) (UniProt P08183). Nature of the test: P-glycoprotein substrate transport blockade – cell-based (AID 377; in the data active = fluorescence slope change above about 50%). As to conditions: MDR1-expressing cells, fluorescent substrate accumulation slope; stronger effect = higher value; concentration not given here.
A short description of test [17]: compounds altering viability of human ES cells (AID 493140; call rule not given here;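 note: cells exposed to compounds for four days before counting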). The conditions noted are these: human embryonic stem cell survival screen; stronger effect = higher value.
For test [18], the system named is Aerobactin synthetase IucA (Klebsiella pneumoniae, hypervirulent). Description: biochemical IucA inhibition screen of LOPAC library by absorbance (AID 1346212; call rule not given here;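 note: 100% = no compound wells and 0% = no enzyme wells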). The conditions noted are these: IucA enzyme assay, absorbance (OD) readout; stronger effect = lower value;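 tested at 8 µM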.
Test [19] can be described thus: MELAS cybrid and Rieske KO viability enhancers – cell-based, MELAS cybrids, Rieske KO mouse fibroblasts, CellTiter-Glo, primary screen (AID 1508586;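 active = mean z-score across replicates of 1.96 or higher in either the MELAS or the Rieske mutant cell line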;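 note: z relative to plate mean and SD of compound and empty wells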). The conditions noted are these: low glucose. A general note: ATP-based viability assays read luminescence as a measure of living cells.
Test [20] has as its target NAD(+) hydrolase SARM1 (Homo sapiens) (UniProt Q6SZW1). Description: blocking NAD cleavage by SARM1 SAM-TIR – cell lysate, NAD-Glo luminescence (AID 1508614;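 active = compound whose remaining NAD level is above about 45 nM, limit read from the data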;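 note: higher remaining NAD means stronger inhibition of SARM1 NADase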). As to conditions: SAM-TIR HEK293T lysate NADase, at 1 µM, stronger effect = higher value.
[21] abbreviates: measured here: relative caspase fold change +Dox/-Dox.
The mark [22] stands for this setting: measured here: total cells with miR-34 induction, stronger effect = lower value.
[23] abbreviates: measured here: total cells without miR-34 induction.
[24] abbreviates: measured here: epithelial PC-3E GFP cell survival.
Where [25] appears, read: measured here: mesenchymal TEM4-18 mCherry cell survival.
Where [26] appears, read: MELAS cybrid survival, CellTiter-Glo 48 h, stronger effect = higher value.
Where [27] appears, read: Rieske KO mouse fibroblast survival, CellTiter-Glo 72 h.

Values joined by “and” are separate entries in the source; they are usually repeats but may differ in a detail not shown here. Identical values can stand only once. Inconclusive results are not listed. For some of these results: Potency and affinity values are given separately. Active and inactive are the calls of the source.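 Rule for the calls, unless noted: active = at least 20% inhibition of 6-phosphogluconate dehydrogenase activity; inactive = the rest.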

Chain of 6-phosphogluconate dehydrogenase, decarboxylating (Homo sapiens) (P52209 whole entry, looked up): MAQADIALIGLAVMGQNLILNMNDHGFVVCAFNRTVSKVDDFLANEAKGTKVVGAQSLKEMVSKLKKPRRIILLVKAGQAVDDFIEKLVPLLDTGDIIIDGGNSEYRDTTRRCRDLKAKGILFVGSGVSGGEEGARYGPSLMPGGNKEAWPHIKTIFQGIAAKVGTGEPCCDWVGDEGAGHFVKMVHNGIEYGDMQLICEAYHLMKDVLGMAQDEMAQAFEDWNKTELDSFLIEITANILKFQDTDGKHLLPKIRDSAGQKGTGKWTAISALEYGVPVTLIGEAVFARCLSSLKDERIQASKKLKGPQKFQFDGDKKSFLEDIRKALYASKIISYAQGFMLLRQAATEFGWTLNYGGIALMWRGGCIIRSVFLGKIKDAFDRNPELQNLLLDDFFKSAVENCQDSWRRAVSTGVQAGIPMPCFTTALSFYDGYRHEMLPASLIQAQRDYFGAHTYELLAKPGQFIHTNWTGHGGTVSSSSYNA
Chain of Mitogen-activated protein kinase 7 (Homo sapiens) (Q13164 whole entry, looked up, the tested form may be a part): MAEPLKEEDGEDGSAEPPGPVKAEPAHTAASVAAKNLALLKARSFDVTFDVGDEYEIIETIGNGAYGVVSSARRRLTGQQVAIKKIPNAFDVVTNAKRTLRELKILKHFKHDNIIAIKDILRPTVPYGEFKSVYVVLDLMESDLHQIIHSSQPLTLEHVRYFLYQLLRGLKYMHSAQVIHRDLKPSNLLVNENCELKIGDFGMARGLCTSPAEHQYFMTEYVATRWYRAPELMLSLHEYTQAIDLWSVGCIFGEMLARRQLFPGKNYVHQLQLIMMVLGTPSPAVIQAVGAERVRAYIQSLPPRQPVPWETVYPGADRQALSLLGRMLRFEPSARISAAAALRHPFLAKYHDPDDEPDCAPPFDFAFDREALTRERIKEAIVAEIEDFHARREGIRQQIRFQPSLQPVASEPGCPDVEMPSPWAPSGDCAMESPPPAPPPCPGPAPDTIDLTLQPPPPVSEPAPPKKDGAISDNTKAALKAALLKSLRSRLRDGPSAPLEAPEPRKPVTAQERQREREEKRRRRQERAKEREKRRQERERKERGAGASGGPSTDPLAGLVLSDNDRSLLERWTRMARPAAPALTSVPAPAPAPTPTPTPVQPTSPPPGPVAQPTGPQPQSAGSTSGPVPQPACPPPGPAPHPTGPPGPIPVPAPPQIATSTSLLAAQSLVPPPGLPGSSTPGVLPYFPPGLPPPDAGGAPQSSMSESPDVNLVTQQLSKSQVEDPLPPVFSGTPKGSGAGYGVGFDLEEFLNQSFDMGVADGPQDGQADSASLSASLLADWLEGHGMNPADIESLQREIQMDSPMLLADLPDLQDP
Chain of ATP-dependent translocase ABCB1 (Homo sapiens) (P08183 whole entry, looked up): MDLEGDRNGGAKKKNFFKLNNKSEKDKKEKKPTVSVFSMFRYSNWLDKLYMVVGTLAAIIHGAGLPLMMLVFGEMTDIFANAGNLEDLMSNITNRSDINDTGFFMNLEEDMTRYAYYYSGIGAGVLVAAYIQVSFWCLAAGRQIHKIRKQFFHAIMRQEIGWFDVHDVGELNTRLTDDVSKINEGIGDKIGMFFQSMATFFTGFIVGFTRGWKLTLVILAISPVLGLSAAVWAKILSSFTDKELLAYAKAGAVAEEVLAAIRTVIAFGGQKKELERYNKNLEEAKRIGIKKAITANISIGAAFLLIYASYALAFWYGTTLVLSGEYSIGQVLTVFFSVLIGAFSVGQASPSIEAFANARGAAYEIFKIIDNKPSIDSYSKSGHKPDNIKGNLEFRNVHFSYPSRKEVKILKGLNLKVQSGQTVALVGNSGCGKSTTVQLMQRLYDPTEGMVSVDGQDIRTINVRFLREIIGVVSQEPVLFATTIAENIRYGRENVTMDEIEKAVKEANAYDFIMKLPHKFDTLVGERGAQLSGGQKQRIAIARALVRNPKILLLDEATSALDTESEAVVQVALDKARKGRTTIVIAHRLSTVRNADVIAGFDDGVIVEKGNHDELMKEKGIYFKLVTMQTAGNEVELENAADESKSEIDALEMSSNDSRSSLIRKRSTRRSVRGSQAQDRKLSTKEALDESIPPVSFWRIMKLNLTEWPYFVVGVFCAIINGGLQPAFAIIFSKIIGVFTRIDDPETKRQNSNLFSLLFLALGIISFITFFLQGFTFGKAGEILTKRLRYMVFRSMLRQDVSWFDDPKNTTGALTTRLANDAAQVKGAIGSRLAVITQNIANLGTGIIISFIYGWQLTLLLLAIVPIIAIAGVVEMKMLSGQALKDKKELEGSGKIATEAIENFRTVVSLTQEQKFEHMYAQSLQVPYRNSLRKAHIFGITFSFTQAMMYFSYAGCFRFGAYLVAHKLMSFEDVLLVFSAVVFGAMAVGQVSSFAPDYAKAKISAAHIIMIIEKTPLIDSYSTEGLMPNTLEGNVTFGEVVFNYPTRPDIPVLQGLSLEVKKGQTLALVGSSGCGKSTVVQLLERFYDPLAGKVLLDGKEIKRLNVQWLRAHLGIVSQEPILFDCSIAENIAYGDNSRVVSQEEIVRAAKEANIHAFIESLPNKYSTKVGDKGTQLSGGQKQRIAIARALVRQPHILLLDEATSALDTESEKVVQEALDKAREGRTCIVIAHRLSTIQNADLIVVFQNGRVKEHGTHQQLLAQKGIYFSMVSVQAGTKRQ
Chain of NAD(+) hydrolase SARM1 (Homo sapiens) (Q6SZW1 whole entry, looked up): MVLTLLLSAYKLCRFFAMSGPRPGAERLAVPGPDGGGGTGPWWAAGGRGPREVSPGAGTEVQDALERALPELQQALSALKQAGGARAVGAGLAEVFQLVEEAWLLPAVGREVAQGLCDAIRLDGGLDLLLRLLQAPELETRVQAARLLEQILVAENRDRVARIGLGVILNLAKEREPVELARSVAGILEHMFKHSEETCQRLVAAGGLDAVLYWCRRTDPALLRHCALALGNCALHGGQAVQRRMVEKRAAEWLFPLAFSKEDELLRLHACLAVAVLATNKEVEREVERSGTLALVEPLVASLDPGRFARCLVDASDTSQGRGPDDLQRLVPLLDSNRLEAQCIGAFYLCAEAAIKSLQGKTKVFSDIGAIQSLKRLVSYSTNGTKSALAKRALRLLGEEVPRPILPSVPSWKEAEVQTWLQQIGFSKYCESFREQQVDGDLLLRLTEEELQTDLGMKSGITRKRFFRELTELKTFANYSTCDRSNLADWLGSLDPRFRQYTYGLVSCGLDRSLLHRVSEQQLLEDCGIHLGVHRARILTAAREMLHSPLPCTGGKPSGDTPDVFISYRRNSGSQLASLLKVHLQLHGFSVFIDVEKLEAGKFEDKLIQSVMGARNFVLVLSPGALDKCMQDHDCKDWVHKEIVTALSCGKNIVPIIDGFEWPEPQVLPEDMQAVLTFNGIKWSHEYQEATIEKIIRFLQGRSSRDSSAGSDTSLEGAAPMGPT

For `FC(F)(F)c1cccc(N2CCNCC2)c1`, the inhibition in [1] was 28.1%; in test [10] it was 7.13% (inactive). The compound also displayed a score in test [2] of 1.15. Also, the rescue above control in test [3] turned out to be 0. In addition, the cytochrome c release ratio in [4] came out at 0.84. Besides, in test [5], the inhibition of aggregation worked out at 50%. In addition, in test [6], the glutamate uptake change was 0.29%. Moreover, the inclusion score in [7] worked out at 2. This compound also showed an aggregation suppression score in test [8] of 1.16. Also, the parasite load remaining in test [9] is 134% (inactive). The viability in test [9] was determined as 71.2%. In addition, the activity remaining in test [11] is 116% (inactive). Moreover, the figures for the fold change in [12] (stronger effect = lower value) and in test [12] (setting [21]) were 0.923 (inactive) and 1.38, respectively. Besides, the cell count in test [12] (setting [22]) came out at 9590; in test [12] (setting [23]) it was 10400. The z-score in test [13] was 0.73 (inactive).

Consider `COc1ccc(C[C@H]2NC[C@H](O)[C@H]2OC(C)=O)cc1`, for which the inhibition is 72.2% in [1] and -19.6% (inactive) in test [10]. Further, the score in test [2] was found to be 0.1. Moreover, the rescue above control in [3] was found to be 20.1. Moreover, the cytochrome c release ratio in test [4] amounted to 0.83. This compound also registered an inhibition of aggregation in test [5] of 100%. Further, the glutamate uptake change in test [6] was -57.2%. For the same compound, the aggregation suppression score in test [8] amounted to 0.0246. Moreover, the parasite load remaining in [9] was -43.5% (inactive) and -0.655% (inactive). The viability in test [9] was 60.3% and 76.2%. Besides, in [14], the red/green cell ratio (normalised) is 0.63 (inactive). In addition, the figures for the normalised cell number in test [14] (setting [24]) and in test [14] (setting [25]) were 0.16 and 0.1, respectively. For the same compound, the activity remaining in [11] was 92.2% (inactive). Moreover, the fold change in [12] (stronger effect = lower value) was 0.919 (inactive) and 1.04 (inactive); in test [12] (setting [21]), 1.66. The cell count was 1170 and 1230 in test [12] (setting [22]); 1270 and 1190 in [12] (setting [23]). Besides, the luciferase signal in test [15] was 16 AU (inactive). Besides, the z-score in test [13] was -0.88 (inactive).

For the compound `O=c1c2ccccc2[se]n1-c1ccccc1`, in [16], the fluorescence slope change is -12.9% (inactive). Besides, the inhibition is 12.1% in test [1] and 51.1% (active) in test [10]. The score in test [2] came out at 0.32. For the same compound, the cytochrome c release ratio in test [4] stood at 1.88. The compound further gave an inhibition of aggregation in [5] of 72.2%. Also, the glutamate uptake change in [6] was determined as 26.2%. In addition, in test [8], the aggregation suppression score was determined as 0.00636. The survival in test [17] is 0.417 (inactive). The parasite load remaining in test [9] was 54.1% (inactive) and 46.2% (inactive). Further, the viability in [9] is 93.6% and 69.7%. The red/green cell ratio (normalised) in [14] is 0.87 (inactive). Also, the normalised cell number in test [14] (setting [24]) is 1.06; in test [14] (setting [25]) it was 0.92. Moreover, in test [11], the activity remaining is -2.27% (active). In test [18], the remaining activity was -5.47% (active). Besides, the values for the z-score in test [19] (setting [26]), in test [19] (setting [27]) and in [13] were -1.8, 2.16 and -1.44 (inactive), respectively. Also, in test [20], the remaining NAD was 10 nM (inactive).

As for `COP(=O)(OC)OC(C)C(C)=O` (configuration not stated), the inhibition in [10] is 13.2% (inactive).

For `CCS(=O)CCSP(=O)(OC)OC` (configuration not stated), the inhibition in [10] is 1.58% (inactive).

Consider `CC(C)=CCC[C@]1(C)C=Cc2c(O)c3c(c(CC=C(C)C)c2O1)O[C@]12C(=C[C@@H]4C[C@H]1C(C)(C)O[C@@]2(C/C=C(/C)C(N)=O)C4=O)C3=O`, for which, in [10], the inhibition was -5.75% (inactive).

Consider `CN1C2C[C@H](OC(=O)[C@H](CO)c3ccccc3)CC1[C@@H](O)C2` (some centres not stated), for which the inhibition in test [10] was -3.17% (inactive).

On to `C[C@H]1CCCC(=O)CCC/C=C/c2cc(O)cc(O)c2C(=O)O1`, for which the inhibition in test [10] was 15.7% (inactive). Moreover, in test [14] (counts scaled to control wells, 1 = unselective), the red/green cell ratio (normalised) is 1.02 (inactive). Besides, the normalised cell number in test [14] (setting [24]) was 1.02; in [14] (setting [25]), 1.04. In addition, the activity remaining in [11] is 103% (inactive).

For the compound `COc1ccc2c(c1)[nH]c1c(C)nccc12`, in test [16], the fluorescence slope change was 59.3% (active). The survival in test [17] was 4.58 (inactive). Also, the viability in [9] is 76.6% and 67.9% and 85.5%. Further, the inhibition in [10] was -2.64% (inactive). In addition, the red/green cell ratio (normalised) in test [14] was 0.67 (inactive). Besides, the normalised cell number in [14] (setting [24]) was 0.9; in test [14] (setting [25]) it was 0.6. Further, the activity remaining in [11] was 104% (inactive). Also, the fold change in test [12] (stronger effect = lower value) is 0.845 (inactive) and 0.909 (inactive) and 0.923 (inactive); in test [12] (setting [21]), 1.49 and 0.507 and 1.16. Also, the cell count in [12] (setting [22]) is 4630 and 5110 and 4130; in test [12] (setting [23]), 5480 and 5630 and 4470. Also, the z-score in test [19] (setting [26]) is 0.384 (inactive); in [19] (setting [27]), 1.34; in test [13], -0.45 (inactive). The luciferase signal in [15] was 124 AU (inactive).
